# According to PubChem BioAssay (Tox21):
# Records with an inconclusive call do not appear. A call without a number means that no potency is given here. The source made the active and inactive calls. Unless noted, the call rests on the fitted dose curve; in most records, active means well fitted curve in the direction sought with a large enough effect in the repeat runs; inconclusive means weak or mixed curves; inactive means no such curve, though single readings can be large; an effect the other way counts as inactive or inconclusive.
# Columns and labels:
# [1] = qHTS assay to identify small molecule agonists of H2AX (AID 1224845; active means well fitted activation curve with a large enough effect in the signal ratio in the repeat runs, not every such curve was filed as active; the % refers to the signal ratio)
# Method in brief: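 Wild-type CHO-K1 cells plated overnight, then exposed 3 hr at 37C to compounds at 15 concentrations (0.76% DMSO). Lysed, then HTRF anti-pH2AX(S139)-cryptate/anti-H2AX-d2 detection after 24 hr at room temperature; emissions 665 and 620 nm.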
# [2] = qHTS assay for small molecules that induce genotoxicity in human embryonic kidney cells expressing luciferase-tagged ATAD5 (AID 651632); further: nearly all actives have a fitted effect of over 15% in size
# Method in brief: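 ATAD5-luc HEK293T, 2,000 cells/well; cpd or DMSO pin-transferred; 16 hr, 37C/5% CO2; Amplite 30 min RT; luminescence.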
# [3] = qHTS assay to test for compound auto fluorescence at 535 nm (green) in HepG2 cells (AID 720675)
# [4] = qHTS assay to test for compound auto fluorescence at 590 nm (red) in HEK293 cells (AID 720679)
# Method in brief: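 Using HEK293 cells at 2,000 per well, the screen added 23 nL of each compound after cell attachment and incubated overnight (37C, 5% CO2). The plate reader then captured red-label fluorescence, Ex/Em 540/590nm.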
# [5] = qHTS assay to test for compound auto fluorescence at 535 nm (green) in HEK293 cells (AID 720680)
# [6] = qHTS assay to test for compound auto fluorescence at 590 nm (red) in HepG2 cell free culture (AID 720684)
# Method in brief: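 Measured in medium alone (MEM containing 10% FBS) following pintool addition of compound; emission at 590 nm with 540 nm excitation, referenced to Rose Bengal sodium.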
# [7] = qHTS assay to test for compound auto fluorescence at 460 nm (blue) in HepG2 cell free culture (AID 720685)
# Method in brief: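 Compound (23 nL) or DMSO pinned into cell-free MEM with 10% FBS; blue fluorescence read at 405/460 nm excitation/emission, expressed as auto-fluorescence equivalency to triamterene.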
# [8] = qHTS assay to test for compound auto fluorescence at 535 nm (green) in HepG2 cell free culture (AID 720686)
# [9] = molecular target: Luciferin 4-monooxygenase (Photinus pyralis) (UniProt P08659); experiment: qHTS assay to identify small molecule inhibitors of firefly luciferase (AID 1224835); further: series mostly up to about 120 µM; nearly all actives have a fitted effect of over 25% in size
# Method in brief: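 Quantitative HTS format; KM concentrations of both substrates. Purified P. pyralis FLuc activity quantified from luminescence images.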
# [10] = qHTS assay to identify small molecule agonists of the constitutive androstane receptor (CAR) signaling pathway - cell viability counter screen (AID 1224836); further: series mostly up to about 92 µM; nearly all actives have a fitted effect of over 45% in size
# Method in brief: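 HepG2 cells stably carrying hCAR and a CYP2B6-2.2kb reporter; 15-concentration compounds plus PK11195 (final 0.75 uM), 23 hr at 37 C/5% CO2. Viability read by CellTiter-Fluor fluorescence.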
# [11] = qHTS assay to identify small molecule antagonists of the constitutive androstane receptor (CAR) signaling pathway - cell viability counter screen (AID 1224837); further: series mostly up to about 92 µM; nearly all actives have a fitted effect of over 45% in size
# Method in brief: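 HepG2-CYP2B6-hCAR cells, 2500/well, 4 hr pre-incubation; compound titration, 15 conc.; CITCO 50 nM final; 23 hr, 37 C/5% CO2; CellTiter-Fluor, fluorescence intensity.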
# [12] = qHTS RealTime-Glo MT Cell Viability Assay in HepG2 cells - 24 hour (AID 1224867); further: nearly all actives have a fitted effect of over 50% in size
# Method in brief: (§1)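 HepG2 suspension premixed with RealTime-Glo reagents is plated at 600 cells per well and left 5 h at 37 C/5% CO2. Compounds in DMSO then go in, and bioluminescence reflecting viable cell number is recorded over 40 h.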
# [13] = qHTS RealTime-Glo MT Cell Viability Assay in HEK293 cells - 32 hour (AID 1224868); further: nearly all actives have a fitted effect of over 50% in size; further: potency means the concentration at half of the fitted maximal effect
# Method in brief: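 Reads taken at 0, 8, 16, 24, 32 and 40 h from the same wells. HEK293 cells (600/well) carried RealTime-Glo reagents from seeding, with compound added after a 5 h settle at 37 C.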
# [14] = A CellTox Green Cytotoxicity Assay to monitor cytotoxicity in HepG2 cells - 40 hour (AID 1224879); further: potency means the concentration at half of the fitted maximal effect; nearly all actives have a fitted effect of over 40% in size
# Method in brief: (§2)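 Read-out is fluorescence of a cyanine dye excluded from live cells that stains DNA of dead HepG2 cells, with signal proportional to cytotoxicity. Plates were read at 0, 8, 16, 24, 32 and 40 h after compound addition.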
# [15] = A CellTox Green Cytotoxicity Assay to monitor cytotoxicity in HepG2 cells - 32 hour (AID 1224883); further: potency means the concentration at half of the fitted maximal effect; nearly all actives have a fitted effect of over 50% in size
# Method in brief: as §2
# [16] = qHTS RealTime-Glo MT Cell Viability Assay in HepG2 cells - 16 hour (AID 1224885); further: nearly all actives have a fitted effect of over 50% in size
# Method in brief: as §1
# [17] = qHTS assay to identify small molecule antagonists of the sonic hedgehog signaling (Shh) pathway - cell viability counter screen (AID 1259367); further: nearly all actives have a fitted effect of over 55% in size
# Method in brief: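 After a 4 hr settling period, 3T3 Gli1-Luc cells were treated with DMSO-dissolved chemicals and conditioned medium, kept 24 hr at 37C in 5% CO2, and assayed for viability by CellTiter-Fluor fluorescence following 1 hr reagent incubation.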
# [18] = A CellTox Green Cytotoxicity Assay to monitor cytotoxicity in HepG2 cells - 24 hour (AID 1224878); further: nearly all actives have a fitted effect of over 45% in size
# Method in brief: as §2
# [19] = A CellTox Green Cytotoxicity Assay to monitor cytotoxicity in HEK293 cells - 8 hour (AID 1224884); further: nearly all actives have a fitted effect of over 35% in size
# Method in brief: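 Nonlytic real-time cytotoxicity: HEK293 + CellTox Green reagent plated, 5 h preincubation, pintool compound addition (23 nL in DMSO), 37 C for 40 h, fluorescence measured at successive time points.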
# [20] = molecular target: Cytochrome P450 2C9 (Homo sapiens) (UniProt P11712); experiment: Cytochrome P450 Family 2 Subfamily C Member 9 (CYP2C9) small molecule antagonists: luciferase reporter qHTS assay (AID 1671198)
# Method in brief: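 CYP2C9 activity was measured with a P450-Glo proluciferin substrate. Enzyme–substrate mix was held with compound for 10 min at room temperature, then NADPH regeneration solution was added for 1 h at 37C. Luciferin product was read as luminescence.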
# Sequence of Luciferin 4-monooxygenase (Photinus pyralis) (P08659 whole entry, looked up): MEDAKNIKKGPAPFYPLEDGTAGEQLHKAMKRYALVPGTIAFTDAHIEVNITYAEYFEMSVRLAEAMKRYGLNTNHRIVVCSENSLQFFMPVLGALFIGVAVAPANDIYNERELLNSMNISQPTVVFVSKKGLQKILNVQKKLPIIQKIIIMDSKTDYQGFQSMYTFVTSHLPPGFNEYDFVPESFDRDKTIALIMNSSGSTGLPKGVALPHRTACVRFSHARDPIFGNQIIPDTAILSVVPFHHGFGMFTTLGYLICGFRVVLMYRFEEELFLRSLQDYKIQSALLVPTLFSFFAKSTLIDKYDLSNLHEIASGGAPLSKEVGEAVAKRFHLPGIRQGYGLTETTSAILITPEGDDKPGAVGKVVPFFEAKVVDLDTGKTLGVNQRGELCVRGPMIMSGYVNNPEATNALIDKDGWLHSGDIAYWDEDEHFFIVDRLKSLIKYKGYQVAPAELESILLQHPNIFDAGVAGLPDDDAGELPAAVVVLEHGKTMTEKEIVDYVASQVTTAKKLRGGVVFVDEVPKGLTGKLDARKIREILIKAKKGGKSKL
# Sequence of Cytochrome P450 2C9 (Homo sapiens) (P11712 whole entry, looked up): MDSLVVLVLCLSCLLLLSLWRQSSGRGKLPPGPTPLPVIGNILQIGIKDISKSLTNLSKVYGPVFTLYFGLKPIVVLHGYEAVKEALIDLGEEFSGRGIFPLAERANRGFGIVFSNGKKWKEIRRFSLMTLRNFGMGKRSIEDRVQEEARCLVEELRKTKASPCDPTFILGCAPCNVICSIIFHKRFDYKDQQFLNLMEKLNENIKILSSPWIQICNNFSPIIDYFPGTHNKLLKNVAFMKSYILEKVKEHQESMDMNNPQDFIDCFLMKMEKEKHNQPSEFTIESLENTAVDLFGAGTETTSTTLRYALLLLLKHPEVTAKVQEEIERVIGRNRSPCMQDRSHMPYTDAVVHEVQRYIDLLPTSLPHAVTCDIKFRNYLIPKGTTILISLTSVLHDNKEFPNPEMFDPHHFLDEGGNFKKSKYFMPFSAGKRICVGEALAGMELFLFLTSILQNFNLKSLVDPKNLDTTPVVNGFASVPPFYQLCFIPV
structure (smiles),measurement,setting,value
CCC(C)=O,Potency,[1],inactive
O=[N+]([O-])c1c(Cl)c(Cl)cc(Cl)c1Cl,Potency,[2],inactive
same,Potency,[3],inactive
same,outcome,[4],inactive
same,Potency,[5],inactive
same,outcome,[6],inactive
same,Potency,[7],inactive
same,Potency,[8],inactive
same,Potency,[9],inactive
same,Potency,[10],inactive
same,Potency,[11],inactive
same,Potency,[12],inactive
same,Potency,[13],inactive
same,Potency,[14],54.9 µM (active)
same,Potency,[15],54.9 µM (active)
same,Potency,[16],inactive
same,Potency,[17],inactive
CC1COC(Cn2cncn2)(c2ccc(Oc3ccc(Cl)cc3)cc2Cl)O1 (stereo not given),Potency,[2],inactive
same,Potency,[3],inactive
same,outcome,[4],inactive
same,Potency,[5],inactive
same,outcome,[6],inactive
same,Potency,[7],inactive
same,Potency,[8],inactive
same,Potency,[9],inactive
same,Potency,[13],19.5 µM (active)
same,Potency,[18],inactive
same,Potency,[19],inactive
same,Potency,[17],inactive
same,Potency,[20],1.12 µM (active)
Clc1ccccc1-c1ccccc1Cl,Potency,[2],inactive
same,Potency,[3],inactive
same,outcome,[4],inactive
same,Potency,[5],inactive
same,outcome,[6],inactive
same,Potency,[7],inactive
same,Potency,[8],inactive
same,Potency,[9],inactive
same,Potency,[10],inactive
same,Potency,[11],inactive
same,Potency,[12],inactive
same,Potency,[16],inactive
same,Potency,[17],inactive
CCCN1CCC[C@H](c2cccc(O)c2)C1,Potency,[2],inactive
same,Potency,[3],inactive
same,outcome,[4],inactive
same,Potency,[5],inactive
same,outcome,[6],inactive
same,Potency,[7],inactive
same,Potency,[8],inactive
O=P(O)(O)C(Cl)(Cl)P(=O)(O)O,Potency,[2],inactive
same,Potency,[3],inactive
same,outcome,[4],inactive
same,Potency,[5],inactive
same,outcome,[6],inactive
same,Potency,[7],inactive
same,Potency,[8],inactive
CCCCCN(C)CCC(O)(P(=O)(O)O)P(=O)(O)O,Potency,[2],inactive
same,Potency,[3],inactive
same,outcome,[4],inactive
same,Potency,[5],inactive
same,outcome,[6],inactive
same,Potency,[7],inactive
same,Potency,[8],inactive
CCCCc1ccc(C(=O)O)nc1,Potency,[2],inactive
same,Potency,[3],inactive
same,outcome,[4],inactive
same,Potency,[5],inactive
same,outcome,[6],inactive
same,Potency,[7],inactive
same,Potency,[8],inactive
C[C@]12N[C@H](Cc3ccccc31)c1ccccc12,Potency,[2],inactive
same,Potency,[3],inactive
same,outcome,[4],inactive
same,Potency,[5],inactive
same,outcome,[6],inactive
same,Potency,[7],inactive
same,Potency,[8],inactive
CC(C)NC(C)Cc1ccc(I)cc1 (stereo not given),Potency,[2],inactive
same,Potency,[3],inactive
same,outcome,[4],inactive
same,Potency,[5],inactive
same,outcome,[6],inactive
same,Potency,[7],inactive
same,Potency,[8],inactive
